An excerpt weighted towards active compounds, which were near 4.5% of everything screened.
ZTA DNA inh – ZTA (EBV) inhibition in EBNA-1 counter-screen. P03206. ZTA-DNA binding, fluorescence polarization. hit rate 0.15% among 320,000. inhibition, % at 11 µM. AID 2234; in the data active = inhibition above about 33%
Target sequence (P03206 whole entry, looked up): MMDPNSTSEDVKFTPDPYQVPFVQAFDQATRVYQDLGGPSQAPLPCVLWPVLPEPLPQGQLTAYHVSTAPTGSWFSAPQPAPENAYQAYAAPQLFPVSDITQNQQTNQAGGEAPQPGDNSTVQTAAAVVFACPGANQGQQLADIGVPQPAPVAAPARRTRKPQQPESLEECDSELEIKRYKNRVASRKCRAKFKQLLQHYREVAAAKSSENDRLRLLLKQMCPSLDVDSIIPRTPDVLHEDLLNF
dFosB activator – activators of delta FosB homodimer, primary screen, biochemical, fluorescence polarization, TAMRA-CDK5 oligo, single point | Protein FosB (Mus musculus), P13346 | purified delta FosB; percent of positive-control signal above neutral wells | activation, % at 25 µM | hit rate 0.99% among 340,000 | AID 493131, 2011;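 active = mean activation above about 17%, with every replicate also reaching it, limit read from the data, passing the limit was not always enough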
Target sequence (P13346 whole entry, looked up): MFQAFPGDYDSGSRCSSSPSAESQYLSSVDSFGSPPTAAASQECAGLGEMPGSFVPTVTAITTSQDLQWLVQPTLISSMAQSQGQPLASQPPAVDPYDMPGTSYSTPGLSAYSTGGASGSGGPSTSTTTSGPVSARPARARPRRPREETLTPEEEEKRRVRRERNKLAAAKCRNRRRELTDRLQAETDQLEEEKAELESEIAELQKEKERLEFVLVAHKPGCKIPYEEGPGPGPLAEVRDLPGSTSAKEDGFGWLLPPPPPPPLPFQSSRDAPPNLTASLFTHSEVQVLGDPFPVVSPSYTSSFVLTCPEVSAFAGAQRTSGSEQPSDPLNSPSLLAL
Rpn11 inh – Rpn11 (PSMD14) deubiquitinase inhibitors, primary screen, biochemical, fluorescence polarization, uHTS; 26S proteasome non-ATPase regulatory subunit 14 (Homo sapiens), O00487; human 26S proteasome, Ub4-pepOG fluorescence polarization; 20S core pre-blocked with epoxomicin; inhibition, % at 20 µM; hit rate 0.59% among 360,000; AID 588493, 2011;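 active = inhibition at 20 µM, scaled to each plate's controls, above about 33%, limit read from the data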
TPT1 inh – Candida albicans TPT1 enzyme inhibitors, primary screen, biochemical, fluorescence polarization. tRNA 2'-phosphotransferase TPT1 (Candida albicans SC5314). hit rate 0.81% among 300,000. inhibition, % at 5 µM. recombinant caTPT1, FP RNA substrate dephosphorylation. AID 1962, 2009;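 active = inhibition above the mean of all tested compounds plus 3 SD, set per screening campaign, cut at about 24% in these data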
EBNA-1 inhibitor – EBNA-1 DNA-binding inhibitors, primary screen, biochemical, fluorescence polarization | inhibition, % at 14.8 µM | hit rate 0.34% among 300,000 | AID 1950, 2009; in the data active = inhibition above about 28%
NR3A LBD binder – binders of NR3A ligand-binding domain, primary screen, biophysical, differential scanning fluorimetry, uHTS; NR3A LBD differential scanning fluorimetry, Tm shift; 0% = protein alone, 100% = glycine-bound protein; AID 1259313, 2017; hit rate 2.5% among 340,000; Tm shift relative to glycine control, % at 25 µM;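 active = melting temperature shift of at least 10% of the positive control shift, at one fixed dose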
Hits are given with their value; . = inactive; / = not tested or not shown.

SMILES	ZTA DNA inh	dFosB activator	Rpn11 inh	TPT1 inh	EBNA-1 inhibitor	NR3A LBD binder
Cc1ccc(C(=O)Nc2cccc(NC(=O)c3ccc(C)c([N+](=O)[O-])c3)n2)cc1[N+](=O)[O-]	.	.	.	.	.	14.4
CCOc1ccc(OCC)c(NC(=O)CN2CCN(c3cccc(C)c3C)CC2)c1	.	.	.	.	.	11
COc1ccc(CNC(=O)N2CCc3ccccc3C2)cc1Cl	.	.	.	.	.	.
N#Cc1c(N)nc(-c2ccccc2)nc1-c1ccccc1	.	.	.	.	.	10.0
Cc1cccc(NC(=O)c2ccc(COc3cccc4ccccc34)o2)n1	.	.	.	.	.	.
CN1/C(=C\C(=O)Nc2ccc(F)cc2)C(C)(C)c2ccccc21	.	.	.	.	.	.
O=C(NCc1cccc(C(F)(F)F)c1)N1CCN(S(=O)(=O)c2ccccc2F)CC1	.	.	.	.	.	.
CCOC(=O)Cc1csc(NC(=O)NC2(C(F)(F)F)Oc3cc(Cl)c(Cl)cc3O2)n1	.	.	.	.	.	10.7
O=C1C(=O)N(CCO)C(c2ccc(Br)cc2)/C1=C(\O)c1ccccc1 (stereo not given)	.	.	.	.	.	.
COc1cc(NC(C)CCCNC(C)C)c2ncccc2c1OC (stereo not given)	/	.	.	/	/	.
O=C(O)COc1ccccc1/C=N/Nc1ccc(S(=O)(=O)Nc2ccc(Cl)cc2)cc1[N+](=O)[O-]	.	.	.	.	.	10
Cc1ccc(C)c(NCCCCC(=O)O)c1	/	/	.	/	/	/
COc1ccc(Nc2nc(-c3ccc(OC)cc3)cs2)cc1	.	.	.	.	.	.
CNS(=O)(=O)c1cccc(C(=O)OCC(=O)N2c3ccccc3CC2C)c1 (stereo not given)	.	.	.	.	.	13.9
CCOCC(=O)OCC(=O)NC12CC3CC(CC(C3)C1)C2	.	.	.	.	.	.
CCCCNC(=O)c1ccc(NC(=O)CC2SC(N3CCCC3)=NC2=O)cc1 (stereo not given)	.	.	.	/	/	.
CCCn1c(=S)[nH]c2cc(OC)c(OC)cc2c1=O	.	.	.	.	.	.
C=C(C)CNC(=S)NNC(=O)CCn1c2cc(Cl)ccc2c2ccc(Cl)cc21	.	.	.	.	.	16.2
CCOC(=O)C1=C(N)Oc2cc(O)ccc2C1c1cccc(Cl)c1 (stereo not given)	.	.	.	.	.	13
Cc1ccc(S(=O)(=O)N2CCC(C(=O)NNC(=O)C3CC3)CC2)cc1Cl	.	.	.	.	.	.
Cc1c(Cc2ccccc2)c(=O)oc2c(O)c(O)ccc12	/	.	.	/	/	10
C/C(=N\NC(=S)NCCc1ccccc1)c1ccc(Cl)cc1Cl	.	.	.	.	.	.
O=C(/C=C/c1cccs1)NC(=S)Nc1ccc(C(=O)O)cc1	.	.	.	.	.	.
CCc1cc(SC#N)cc(CC)c1NC(=O)CCl	.	.	.	.	.	.
Cc1ccc(NC(=O)c2ccccc2NS(=O)(=O)c2ccc(Cl)s2)cc1	.	.	.	.	.	25.9
SMILES	ZTA DNA inh	dFosB activator	Rpn11 inh	TPT1 inh	EBNA-1 inhibitor	NR3A LBD binder
Cc1ccc(S(=O)(=O)Nc2ccc(-c3nnc(SCc4ccccc4Cl)o3)cc2)cc1	.	.	.	.	.	26
O=C(NNC(=O)c1ccncc1)Nc1ccccc1	.	.	.	.	.	.
CC(NC(=O)C1c2ccccc2Oc2ccccc21)C1CCCO1 (stereo not given)	.	.	.	.	.	.
CN(C)CCNC=C(C(=O)Nc1ccc(Cl)cc1Cl)C(=O)Nc1ccc(Cl)cc1Cl	.	.	.	.	.	13
O=C(CNc1cc(S(=O)(=O)N2CCOCC2)ccc1NCC1CCCO1)Nc1ccc(F)c(F)c1 (stereo not given)	.	.	.	.	.	.
O=C(CSc1nc(-c2cccs2)cc(C(F)(F)F)n1)Nc1cc(OCC(F)(F)C(F)F)cc([N+](=O)[O-])c1	.	.	.	.	.	10.2
O=C1CSc2ccc(C(=O)Nc3cccc(S(=O)(=O)Nc4ccc(Br)cc4)c3)cc2N1	.	.	.	.	.	28
C/C(=N\Nc1nc(C)cc(-c2ccccc2)n1)c1ccc(O)cc1	.	.	.	.	.	.
COCCN(Cc1nc2ccccc2c(=O)[nH]1)C(=O)COc1ccccc1-c1ccccc1	/	.	.	/	/	13
CC(C)Cc1nnc(NC(=O)CCC(=O)N2CCN(Cc3ccccc3)CC2)s1	.	.	.	.	.	.
CC(C)C[C@H](N)c1cn([C@@H](Cc2ccc(O)cc2)C(=O)N2CCNCC2)nn1	.	.	.	.	.	.
Cc1ccc(Cn2ncc(Cl)c(Cl)c2=O)cc1	.	.	.	.	.	.
Oc1ccccc1/C=N/NC(=S)NCCc1ccccc1	/	.	.	/	/	28
N#Cc1cc(-c2ccccc2)oc1/N=C/c1ccccc1O	.	.	.	.	.	18
CO/N=C\c1cc(C(=O)c2ccc(Cl)cc2Cl)cn1C	.	.	.	.	.	.
CCCCCN(C(=O)CCC(=O)OC(C)C(=O)Nc1cccc(C#N)c1)c1c(N)n(CCCC)c(=O)[nH]c1=O (stereo not given)	.	.	.	.	.	18.1
C=CCNC(=O)c1ccccc1NC(=O)c1ccc(Cl)c(S(=O)(=O)Nc2ccccc2)c1	.	.	.	.	.	14.3
CN(Cc1ccccc1)C(=S)Nc1ccc2nc3n(c(=O)c2c1)CCCCC3	.	.	.	.	.	.
O=C(Nc1ccc2ncccc2c1)c1cccc(Br)c1	.	.	.	.	.	22
CCC(=O)Nc1nnc(SCC(=O)Nc2ccc3c(c2)OCCO3)s1	.	.	.	.	.	.
CC1(C)C2CC[C@]3(C)C(CC=C4[C@@H]5C[C@@](C)(CO)[C@@H](O)C[C@]5(C(=O)O)CC[C@]43C)[C@@]2(C)CC[C@@H]1O (stereo not given in full)	.	/	.	.	.	.
COC(=O)c1sc(NC(=O)c2cc(-c3ccccc3)nc3ccccc23)c(C#N)c1C	.	.	.	.	.	21.2
COc1ccc(S(=O)(=O)N(C)C)cc1NC(=O)c1ccc2c(c1)NC(=O)C(C)S2 (stereo not given)	.	.	.	/	/	.
CCOC(=O)c1cnc(-c2ccccc2)nc1Oc1cccc(Cl)c1	.	.	.	.	.	14.0
S=C(Nc1ccc(OCc2ccccc2)cc1)Nc1cccc(Cl)c1Cl	.	.	.	.	.	12
COC(=O)[C@H](CC(C)C)NC(=O)Cn1cnc(C(=O)Nc2ccc(C)c(C)c2)n1	/	.	.	/	/	.

High-throughput results: PubChem, several laboratories
